Screening results (PubChem BioAssay)
Only some compounds are listed: those with a hit (about 4% of all), similar ones and a draw of the others.
CF NFkB inh: inhibitors of cystic fibrosis induced NF-kB | AID 588850 | inhibition, % at 5 µM | hit rate 0.86% among 360,000 | KKLEB NF-kB-GFP reporter, PAF-induced, GFP fluorescence overnight;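 active = at least 50% inhibition at 5 µM, scaled per plate between neutral and stimulator controls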;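 also: PAF is a Pseudomonas aeruginosa culture filtrate used as stimulus; plate controls were PAF-stimulated DMSO wells for no effect and unstimulated DMSO wells for full effect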
TROY signal inh: blocks TROY-dependent signaling in reporter cells; Q293 LMP1-TROYcd NF-kB luciferase reporter, 4 h; inhibition, % at 10 µM; hit rate 0.98% among 360,000; AID 1347056;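 active = compounds whose plate-normalised and pattern-corrected inhibition of the luciferase reporter signal at the single screening dose is 50% or more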
TWEAK-Fn14 inh: blocks TWEAK-Fn14 interaction in a reporter cell assay | TWEAK-stimulated Fn14 reporter cells, luciferase luminescence, 8 h | inhibition, % at 10 µM | hit rate 2% among 360,000 | AID 1159606; in the data active = inhibition above about 50%
KKLEB cytotox: reduces viability of KKLEB cystic fibrosis airway cells; KKLEB CF airway cells viability, ATPlite luminescence, overnight; stronger effect = lower value; cells stimulated with P. aeruginosa culture filtrate; hit rate 0.36% among 360,000; activity change (cytotoxicity), % at 5 µM;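 active = corrected activity change at or below -50% at 5 µM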
HIF-2a block: inhibitors of HIF-2a; hit rate 0.72% among 360,000; inhibition, % at 18.8 µM; 786-0 RCC cells HIF-2a reporter, luciferase luminescence, overnight;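 active = inhibition of the luminescence signal of 40% or more relative to plate controls, in a single-dose primary screen at 18.75 µM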
Peg3 promoter: Peg3 promoter activity inhibition. HeLa PEG-Prom luciferase reporter, luminescence, overnight. inhibition, % at 20 µM. hit rate 1.7% among 360,000. AID 588405;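 active = inhibition of at least 50% at 20 µM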
Numbers without * were called inactive; / = no result shown.

SMILES | CF NFkB inh | TROY signal inh | TWEAK-Fn14 inh | KKLEB cytotox | HIF-2a block | Peg3 promoter
CCOc1ccccc1C(=O)N(Cc1ccccc1)Cc1cc2cc3c(cc2[nH]c1=O)OCCO3 | 48 | -16 | 8 | -62* | 2 | 61*
CC1(C)CC(=O)C(C=Nc2ccc(C(=O)c3ccccc3)cc2N=CC2=C(O)CC(C)(C)CC2=O)=C(O)C1 | 52* | 2 | 32 | -59* | -6 | -14
O=C(O)/C=C/C(=O)Nc1ccc(OC(F)(F)F)cc1 | 14 | 17 | 4 | -9 | 9 | 8
CC(C)OC(=O)C1=C(N)N2C(=O)CSC2=C(C(=O)OC(C)C)C1 | -2 | -4 | 1 | -5 | 12 | 52*
CCn1cc(C(=O)NCc2cccc(C(F)(F)F)c2)c(=O)c2ccc(C)nc21 | 19 | -35 | 21 | -12 | -14 | 19
CC(=O)c1ccc(OCC(O)CN2CCN(CCN3C(=O)c4cccc5cccc(c45)C3=O)CC2)cc1 (configuration not stated) | -27 | 8 | -56 | -2 | 12 | 50*
Cc1nc2c(-c3ccccc3)c(C)nn2c(C)c1CCC(=O)NCc1ccco1 | -46 | 1 | -43 | 5 | 17 | -2
CCn1c(=O)cc(SCC(=O)Nc2ccc(C)cn2)c2ccccc21 | 49 | 16 | 38 | 8 | -357 | 83*
COc1ccc(CCNC(=O)N2c3ccccc3Sc3ccccc32)cc1 | 13 | 45 | 55* | 0 | 29 | 33
COc1ccc(CCNc2oc(COc3ccccc3Cl)nc2C#N)cc1OC | 10 | 52* | 43 | -17 | -3 | 35
S=C(NCCSCc1ccc(Cl)cc1Cl)Nc1ccccc1 | 3 | 38 | 17 | -10 | 16 | 18
CC(CC(=O)Nc1ccc2c(c1)c(=O)n(C)n2Cc1cccc(C(F)(F)F)c1)C(F)(F)F (configuration not stated) | -10 | 3 | 5 | 3 | 16 | 14
COc1ccc(CC(=O)Nc2cc(Cl)ccc2O)cc1 | -10 | -5 | 4 | -6 | -19 | -10
CC(C)(C)Cc1nnc(NC(=O)c2ccc3c(c2)OCO3)s1 | 7 | -42 | 18 | -4 | -235 | -243
Fc1cccc(Cl)c1CSc1ncn[nH]1 | 4 | 78* | -11 | -12 | -7 | 1
O=C1Nc2ccccc2N(O)N1c1cc(-c2ccccc2Cl)no1 | -4 | 1 | 55* | -6 | -5 | 1
O=C1/C(=C/c2ccccc2)CN(C(=O)CCN2CCOCC2)C/C1=C\c1ccccc1 | 90* | 22 | 100* | 9 | 85* | 96*
O=C(Nc1ccn(CCCN2CCN(c3ccccc3)CC2)c(=O)n1)OCc1ccccc1 | 10 | 5 | 0 | -3 | 4 | -18
Nc1c(N(CCC2=CCCCC2)C(=O)COc2ccc(F)cc2Cl)c(=O)[nH]c(=O)n1Cc1ccccc1 | 38 | 10 | 42 | -36 | -3 | 106*
Cn1cccc1C(=O)NNC(=O)COc1ccc(C#N)cc1 | 12 | 1 | -11 | 0 | 5 | 74*
O=C(CCl)c1cc2c3c(c1)CC(=O)N3CCC2 | 20 | -5 | 15 | 9 | -7 | 81*
COc1ccc2c(c1)CC/C2=N\OC(=O)c1cccc(C)c1 | 18 | -30 | -32 | -9 | -207 | -407
C[N+](C)(C)CCC(=O)N1C/C(=C/c2ccccc2)C(=O)/C(=C\c2ccccc2)C1 | -118 | 10 | 28 | 8 | 0 | 77*
O=[N+]([O-])c1cccc(C([O-])=C(C(=S)Nc2cccc3ccccc23)[n+]2ccccc2)c1 | 11 | 18 | 29 | -10 | -7 | 0
COc1ccccc1N/C(N)=N/c1nc(CSc2ccc(C)cc2)cc(=O)[nH]1 | -11 | 14 | 44 | -1 | 0 | 18
COc1ccc(Cl)cc1NC(=S)NC1CCCC1 | 7 | 3 | 18 | 0 | 7 | 11
COC(=O)c1cccc(NC(=O)c2ccc(S(=O)(=O)N(C)c3ccccc3OC)cc2)c1 | -13 | 32 | 33 | 3 | 20 | 29
CCOc1ccccc1NC(=O)c1cc(-c2cc(OC)c(OC)c(OC)c2)nc2ccccc12 | -8 | 4 | 6 | -8 | 12 | 45
COc1cc(C(=O)N2CCC(NC(=O)C(Cc3ccccc3)NC(C)=O)CC2)cc(OC)c1OC (configuration not stated) | -5 | -26 | 29 | 3 | 7 | 58*
Cc1c(C(=O)N(Cc2ccccc2)C(C)C)oc2ccc(S(=O)(=O)N3CCOCC3)cc12 | 19 | 42 | 21 | -4 | 25 | 51*
